Test results: PubChem BioAssay (Tox21)
Inconclusive results are not listed. Calls of active or inactive are those of the source. Unless noted, the call rests on the fitted dose curve; in most records, active means well fitted curve in the direction sought with a large enough effect in the repeat runs; inconclusive means weak or mixed curves; inactive means no such curve, though single readings can be large; an effect the other way counts as inactive or inconclusive.

What was measured:
[1] = qHTS assay to identify small molecule agonists of the vitamin D receptor (VDR) signaling pathway - cell viability counter screen (AID 743224); further: series mostly up to about 63 µM; nearly all actives have a fitted effect of over 50% in size
How it was run: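 Viability is measured in the same wells as the VDR-bla reporter assay: after 16 h compound treatment and 2 h substrate loading, CellTiter-Glo is added and luminescence read 30 min later.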

[2] = qHTS assay to identify small molecule antagonists of the vitamin D receptor (VDR) signaling pathway - cell viability counter screen (AID 743225); further: nearly all actives have a fitted effect of over 50% in size
How it was run: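 HEK293T VDR-bla; cpd + 1a,25-(OH)2D3 3 nM final, 16 h 37C/5% CO2; B/G FRET substrate 2 h RT; then CellTiter-Glo 30 min RT, luminescence.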

[3] = qHTS assay to identify small molecule agonists of the NFkB signaling pathway (AID 1159509; active means well fitted curve in the direction sought with a large enough effect in the signal ratio in the repeat runs, not every such curve was filed as active; the % refers to the signal ratio; further: series mostly up to about 61 µM)
How it was run: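 ME-180 NFkB-bla, 2,000 cells/well, overnight plating; cpd pinned in DMSO, 5 h 37 C; B/G FRET substrate 1.5 h RT; ex 405, em 460/530 nm.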

[4] = qHTS assay to identify small molecule agonists of the NFkB signaling pathway - cell viability counter screen (AID 1159515; calls by dose curve; further: series mostly up to about 61 µM; nearly all actives have a fitted effect of over 55% in size)
How it was run: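 Multiplexed viability readout: after the 5 hr compound exposure and 1.5 hr FRET substrate step, CellTiter-Glo reagent went into the same NFkB-bla ME-180 wells; ATP luminescence was measured after 30 min at room temperature.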

[5] = qHTS assay to identify small molecule agonists of the endoplasmic reticulum stress response signaling pathway (AID 1159516; active means well fitted activation curve with a large enough effect in the signal ratio in the repeat runs, not every such curve was filed as active; the % refers to the signal ratio)
How it was run: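 Tox21 10K library screened in quantitative HTS format on ESRE-bla HeLa cells, a beta-lactamase reporter under ER stress response element control; 5 hr treatment, FRET read.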

[6] = qHTS assay to identify small molecule agonists of the endoplasmic reticulum stress response signaling pathway - cell viability counter screen (AID 1159517; calls by dose curve; further: series mostly up to about 61 µM; nearly all actives have a fitted effect of over 50% in size)
How it was run: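 CellTiter-Glo was added to wells already read for beta-lactamase FRET, and luminescence was recorded 30 min later. Cells: ESRE-bla HeLa, 1,500 per well, compound exposure 5 hr at 37 C.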

[7] = qHTS assay to identify small molecule antagonists of the retinoid-related orphan receptor gamma (ROR-gamma) signaling pathway - cell viability counter screen (AID 1159520); further: nearly all actives have a fitted effect of over 50% in size
How it was run: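 Tet-on ROR gamma CHO cells (1,000/well) were plated 4 hr, given compounds in DMSO for 2 hr at 37 C, then induced with 1 uM final doxycycline for 16 hr. Viability was read as ATP by CellTiter-Glo luminescence after 30 min.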

[8] = target: Nuclear receptor ROR-gamma (Homo sapiens) (UniProt P51449); test: qHTS assay to identify small molecule antagonists of the retinoid-related orphan receptor gamma (ROR-gamma) signaling pathway (AID 1159521)
How it was run: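 Cells were plated, rested 4 h at 37 C, exposed to compounds for 2 h, then given 1 uM final doxycycline hyclate to induce RORγ expression. After 16 h, ONE-Glo luminescence from the ROR response element reporter was measured.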

[9] = qHTS assay to identify small molecule agonists of the AP-1 signaling pathway - cell viability counter screen (AID 1159525; calls by dose curve; further: nearly all actives have a fitted effect of over 55% in size)
How it was run: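 ME-180 AP-1-bla, 2500 cells/well, Opti-MEM + 0.5% dialyzed FBS; overnight 37 °C; cpd 15-pt titration, 5 h 37 °C; CellTiter-Glo 30 min RT; luminescence read; normalised to TOAB and DMSO controls.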

[10] = qHTS assay to identify small molecule agonists of the AP-1 signaling pathway (AID 1159526; calls by dose curve)

Measured: Potency

Nc1c[n+](N2CCOCC2)no1
inactive: [1] | [2] | [3] | [4] | [5] | [6] | [7] | [8] | [9] | [10]

CC[N+](C)(C)c1cccc(O)c1
inactive: [1] | [2] | [3] | [4] | [5] | [6] | [7] | [8] | [9] | [10]

CCOc1ccc(C(=O)OCCN(CC)CC)cc1
inactive: [1] | [2] | [3] | [4] | [5] | [6] | [7] | [8] | [9] | [10]

CN1CCCC1
inactive: [1] | [2] | [3] | [4] | [5] | [6] | [7] | [8] | [9] | [10]

C[C@H]1C[C@@H](O)CC(C)(C)C1
inactive: [1] | [2] | [3] | [4] | [5] | [6] | [7] | [8] | [9] | [10]

CC(C)(C)c1nnc(NS(=O)(=O)c2ccccc2)s1
inactive: [1] | [2] | [3] | [4] | [5] | [6] | [7] | [8] | [9] | [10]

CC1(C)CO[C@@H](CC(=O)O)CN1
inactive: [1] | [2] | [3] | [4] | [5] | [6] | [7] | [8] | [9] | [10]

CCCCC/C=C\CCC=O
inactive: [1] | [2] | [3] | [4] | [5] | [6] | [7] | [8] | [9] | [10]

OC1CCCCC1c1ccccc1 (configuration not stated)
inactive: [1] | [2] | [3] | [4] | [5] | [6] | [7] | [8] | [9] | [10]

CC(=O)c1ccccc1O
inactive: [1] | [2] | [3] | [4] | [5] | [6] | [7] | [8] | [9] | [10]

CN1CCC(=C2c3ccccc3CC(=O)c3sccc32)CC1
inactive: [1] | [2] | [3] | [4] | [5] | [6] | [7] | [8] | [9] | [10]

Cc1c(O)cccc1O
inactive: [1] | [2] | [3] | [4] | [5] | [6] | [7] | [8] | [9] | [10]

FC(F)OC(Cl)C(F)(F)F (configuration not stated)
inactive: [1] | [2] | [3] | [4] | [5] | [6] | [7] | [8] | [9] | [10]

Nc1cc(=O)[nH]c(N)n1
inactive: [1] | [2] | [3] | [4] | [5] | [6] | [7] | [8] | [9] | [10]

CC(C)NCC(O)c1ccc(NS(C)(=O)=O)cc1 (configuration not stated)
inactive: [1] | [2] | [3] | [4] | [5] | [6] | [7] | [8] | [9] | [10]

C=COCC1CCC(CO)CC1 (configuration not stated)
inactive: [1] | [2] | [3] | [4] | [5] | [6] | [7] | [8] | [9] | [10]

CC(C(=O)O)c1ccc(CC2CCCC2=O)cc1 (configuration not stated)
inactive: [1] | [2] | [3] | [4] | [5] | [6] | [7] | [8] | [9] | [10]

c1ccc(CC2=NCCN2)cc1
inactive: [1] | [2] | [3] | [4] | [5] | [6] | [7] | [8] | [9] | [10]

C=C[Si](OC(=C)C)(OC(=C)C)OC(=C)C
inactive: [1] | [2] | [3] | [4] | [5] | [6] | [7] | [8] | [9] | [10]

O=S(O)CO
inactive: [1] | [2] | [3] | [4] | [5] | [6] | [7] | [8] | [9] | [10]

NS(=O)(=O)c1ccc(C(=O)O)cc1
inactive: [1] | [2] | [3] | [4] | [5] | [6] | [7] | [8] | [9] | [10]

CC(C)NCCCC1(C(N)=O)c2ccccc2-c2ccccc21
inactive: [1] | [2] | [3] | [4] | [5] | [6] | [7] | [8] | [10]

CO[C@]12C[C@@H](COC(=O)c3cncc(Br)c3)CN(C)[C@@H]1Cc1cn(C)c3cccc2c13
inactive: [1] | [2] | [3] | [4] | [5] | [6] | [7] | [8] | [10]

CCc1ccc(O)c(OC)c1
inactive: [1] | [2] | [3] | [4] | [5] | [6] | [7] | [9] | [10]
